# Source: PubChem BioAssay (NCATS)
# “And” between values parts separate entries of the source, which are not always exact repeats. Equal values may be shown once. Inconclusive results are not listed. Unmarked numbers belong to inactive results. The source made the active and inactive calls. Calls follow the shape of the dose curve; as a rule, active = well fitted cell-killing curve with a large enough effect; inconclusive = small, poorly fitted or top-dose-only effect; inactive = no such curve, though single readings can be large or run the other way.
# Test: qHTS of pediatric cancer cell lines to identify multiple opportunities for drug repurposing: Primary screen for SK-N-MC cells (AID 1347093)
# Conditions: SK-N-MC viability, CellTiter-Glo luminescence, 48 h; series mostly up to 46 µM; activity change, negative = cytotoxic: at the top concentration
# Source text: Drug repurposing or repositioning has been offered as a strategy for drug development in oncology programs. This approach has special potential for childhood cancers and other rare or orphan diseases, where the expected return on new drug development has been a disincentive to pharmaceuticals.
# In this project we exploit the poly-pharmacology of drugs to discover new indications via phenotypic screening of a panel of 19 well-characterized cell lines derived from solid tumors seen in children and adolescents. The goal is to identify approved drugs with previously unrecognized anticancer properties that has the potential to reveal new mechanisms and biological processes involved in carcinogenesis or drug resistance. We employed a titration-based paradigm (quantitative high-throughput screening or qHTS), where all compounds were tested at multiple concentrations for their effect on cell viability. Concentration-response curves (CRCs) were derived directly from the primary screen, and both potency and efficacy values were used to identify compounds with robust bioactivity profiles. We screened the NIH Chemical Genomics Center (NCGC) Pharmaceutical Collection (NPC) and Mechanism Interrogation Plate (MIPE) small molecule collections of approved and investigational compounds against these cell lines; and measured metabolically active cells after 48 hours of compound treatment as a proxy for cell viability.
# Assay Submitter: Nathalia J. Martinez, National Center for Advancing Translational Sciences, National Institutes of Health, Rockville, MD, USA; email: natalia.martinez@nih.gov
# [1] Shen, M et al. Quantitative high-throughput phenotypic screening of pediatric cancer cell lines identifies multiple opportunities for drug repurposing. Oncotarget 2017 Dec 19;9(4):4758-4772. PMID 29435139.
# The cells were obtained from University of North Carolina (UNC), Pediatric Preclinical Testing Program (PPT), and Coriell Institute (CI).
# qHTS cell viability assay:
# Cells were assayed in growth media at a density of 500-1,000 cells/well. Five microliters of cells were dispensed into 1,536-well, white, solid-bottom, TC-treated plates (Greiner Bio One) using a multidrop dispenser and incubated at 37 degrees C, 5% CO2, under a humidified atmosphere for 5 hours. Twenty-three nanoliters of compounds and controls (neutral control DMSO or positive control bortezomib at final concentration of 2.3 µM) were subsequently transferred by Kalypsys pintool. For primary screens, the MIPE collection was tested at 11-point dilutions (final concentrations range from 0.78 nM to 46 µM) and the NPC collection at 8-point dilutions (final concentrations range from 0.59nM to 46 µM). Compounds tested in follow-up screens were assayed at 11-point dilutions. Cells were incubated for 48 hours, followed by addition of 3 uL of CellTiter-Glo (Promega). After a 15 min incubation at room temperature, samples were analyzed for luminescence intensity using a ViewLux High-throughput CCD imager equipped with clear filters.
# Potency is read from the fitted curve at half-maximal effect.
SMILES,"activity change, negative = cytotoxic [%]",Potency
CN(CCOc1ccc(NS(C)(=O)=O)cc1)CCc1ccc(NS(C)(=O)=O)cc1,14.8,–
CC[N+](CC)(CC)CCOc1cccc(OCC[N+](CC)(CC)CC)c1OCC[N+](CC)(CC)CC,–,inactive
CN1CCN(C2=Nc3cc(Cl)ccc3Nc3ccccc32)CC1,–,inactive
COc1cc2nc(N(C)CCCNC(=O)C3CCCO3)nc(N)c2cc1OC (stereo not given),–,inactive
CC[C@@]1(O)C(=O)OCc2c1cc1n(c2=O)Cc2cc3c(CN(C)C)c(O)ccc3nc2-1,–,6.7 nM (active) and 23.5 nM (active)
CN(C)C(=N)N=C(N)N,–,inactive
CC1(CN2CCC(n3c(=O)[nH]c4ccccc43)CC2)OCc2ccccc2-n2cccc21 (stereo not given),–,33.2 µM (active)
CN1C2CCC1CC(OC(=O)C(CO)c1ccccc1)C2 (stereo not given),0.335,–
CN(Cc1cnc2nc(N)nc(N)c2n1)c1ccc(C(=O)N[C@@H](CCC(=O)O)C(=O)O)cc1,–,0.003 µM (active)
Nc1ccn([C@H]2CC[C@@H](CO)O2)c(=O)n1,–,18.7 µM (active) and 21.1 µM (active)
O=c1c(-c2ccc(O)cc2)coc2cc(O)cc(O)c12,-16.4,–
CN(C)CCCN1c2ccccc2CCc2ccc(Cl)cc21,–,332 nM (active) and 23.7 µM (active)
COc1cc2nc(N3CCN(C(=O)c4ccco4)CC3)nc(N)c2cc1OC,–,11.8 µM (active)
OCCN1CCN(CCCN2c3ccccc3Sc3ccc(C(F)(F)F)cc32)CC1,–,2.09 µM (active)
NCCS(=O)(=O)O,–,inactive
N[C@@H](Cc1c[nH]c2ccc(O)cc12)C(=O)O,–,inactive
O=C1c2c(O)ccc(O)c2C(=O)c2c(NCCNCCO)ccc(NCCNCCO)c21,–,235 nM (active) and 1 nM (active)
COc1ccc(C2CNC(=O)C2)cc1OC1CCCC1 (stereo not given),–,inactive
NCCCCCC(=O)O,–,inactive
Cc1cnc(C(=O)NCCc2ccc(S(=O)(=O)NC(=O)NC3CCCCC3)cc2)cn1,-1.38,–

SMILES,"activity change, negative = cytotoxic [%]",Potency
CN1CCN(CCCN2c3ccccc3Sc3ccc(Cl)cc32)CC1,–,0.0418 µM (active)
COc1cc2nc(N3CCN(C(=O)C4COc5ccccc5O4)CC3)nc(N)c2cc1OC (stereo not given),–,29.6 µM (active)
Cn1c(=O)c2c(ncn2C)n(C)c1=O,–,inactive
CC(C)Cc1ccc(C(C)C(=O)O)cc1 (stereo not given),–,inactive
CNCCCC12CCC(c3ccccc31)c1ccccc12,–,23.5 µM (active)
Cc1ccc(C(=O)Nc2ccc(S(=O)(=O)O)c3cc(S(=O)(=O)O)cc(S(=O)(=O)O)c23)cc1NC(=O)c1cccc(NC(=O)Nc2cccc(C(=O)Nc3cc(C(=O)Nc4ccc(S(=O)(=O)O)c5cc(S(=O)(=O)O)cc(S(=O)(=O)O)c45)ccc3C)c2)c1,6.89,–
COC(=O)Nc1nc2ccc(C(=O)c3cccs3)cc2[nH]1,–,4.7 nM (active) and 94.4 nM (active)
COc1nc(C)nc(Cl)c1NC1=NCCN1,–,inactive
CC(C)NCC(O)c1ccc(O)c(O)c1 (stereo not given),–,0.935 µM (active)
CC(COc1ccccc1)N(CCCl)Cc1ccccc1 (stereo not given),1.68,–
NS(=O)(=O)c1cc2c(cc1Cl)NCNS2(=O)=O,–,inactive
CC(C)(Oc1ccc(C2CC2(Cl)Cl)cc1)C(=O)O (stereo not given),17.6,–
COc1ccc(CCN(C)CCCC(C#N)(c2ccc(OC)c(OC)c2)C(C)C)cc1OC (stereo not given),2.14,–
CN1CCC(=C2c3ccccc3CC(=O)c3sccc32)CC1,–,6.62 µM (active)
CC(=O)OCC(CCn1cnc2cnc(N)nc21)COC(C)=O,–,inactive
O=c1c(O)c(-c2ccc(O)c(O)c2)oc2cc(O)cc(O)c12,–,8.33 µM (active)
CN1CCN2c3ccccc3Cc3ccccc3C2C1 (stereo not given),–,inactive
CCOC(=O)Nc1ccc(NCc2ccc(F)cc2)nc1N,-25.2,–
CS(=O)(=O)Nc1ccc([N+](=O)[O-])cc1Oc1ccccc1,–,23.5 µM (active)
CCc1cccc2c3c([nH]c12)C(CC)(CC(=O)O)OCC3 (stereo not given),-0.287,–
